Results filed as inconclusive are left out. A call without a number means that no potency is given here. The source made the active and inactive calls. Calls follow the shape of the dose curve; as a rule, active = well fitted cell-killing curve with a large enough effect; inconclusive = small, poorly fitted or top-dose-only effect, or effect the other way; inactive = no such curve, though single readings can be large or run the other way.
experiment: Quantitative High-Throughput drug screen in 47 multiple myeloma cell lines against the NCATS MIPE library collection: MM1R_ATCC cell viability assay (AID 1918981); conditions: MM1R multiple myeloma cells, CellTiter-Glo viability, 48 h; series mostly up to 45.8 µM
Outline: (§1)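 qHTS format: cells plated (500/well), pin-dosed with MIPE 4.0 compounds, kept 48 h at 37 °C. Readout was CellTiter-Glo luminescence, median RLU.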
Also: nearly all actives have a fitted effect of over 35% in size.
Potency is read from the fitted curve at half-maximal effect.

Compound	Potency
Nc1ccn([C@@H]2O[C@H](CO)[C@H](O)C2(F)F)c(=O)n1	0.0093 µM (active)
CC(=O)OCCN1C(=O)c2c(C)nc3ccc(S(=O)(=O)N4CCOCC4)cc3c2C1=O	inactive
Clc1cccc(-n2nnnc2NCc2ccccc2Oc2ccccn2)c1Cl	inactive
Cc1cc(Nc2cc(CN3CCOCC3)c3nc(C)c(Cc4ccc(Cl)cc4F)n3n2)n[nH]1	18.7 µM (active)
CC1COC2(CCN(c3nc(=O)c4cc(C(F)(F)F)cc([N+](=O)[O-])c4s3)CC2)O1 (stereo not drawn)	inactive
Cc1cn2cc(C(=O)N(C)CCO)cc(N[C@@H]3CCOc4cccc(C)c43)c2n1	inactive
COc1c(N2C[C@@H]3CCCN[C@H]3C2)c(F)cc2c(=O)c(C(=O)O)cn(C3CC3)c12	inactive
O=c1c2ccccc2nc2n1CCc1c-2[nH]c2ccccc12	inactive
CC=CC1=C(C(=O)O)N2C(=O)[C@H](NC(=O)[C@H](N)c3ccc(O)cc3)[C@@H]2SC1	inactive

experiment: Quantitative High-Throughput drug screen in 47 multiple myeloma cell lines against the NCATS MIPE library collection: LP1_DSMZ cell viability assay (AID 1918982); conditions: LP1 myeloma viability, CellTiter-Glo ATP luminescence, 48 h; series mostly up to 45.8 µM
Outline: as §1

Compound	Potency
CNc1nccc(-c2cccnc2Oc2cc(C(=O)Nc3cccc(C(F)(F)F)c3)ccc2C)n1	23.5 µM (active)
COC(=O)C[C@](O)(CCCC(C)(C)O)C(=O)O[C@@H]1C(OC)=C[C@]23CCCN2CCc2cc4c(cc2[C@H]13)OCO4	inactive
CN(C)CC(C)(C)CNc1nn2c(-c3ccccc3)nnc2cc1C1CCC1	inactive
CS(=O)(=O)c1ccc(-c2cnc(N)c(C(=O)Nc3ccccc3)n2)cc1	inactive
COc1ccc(CC2SC(=O)NC2=O)cc1C(=O)NCc1ccc(C(F)(F)F)cc1 (stereo not drawn)	inactive
CCN(CC)CCCCNc1ncc2cc(-c3cc(OC)cc(OC)c3)c(NC(=O)NC(C)(C)C)nc2n1	16.6 µM (active)
CC(=O)OCCN1C(=O)c2c(C)nc3ccc(S(=O)(=O)N4CCOCC4)cc3c2C1=O	inactive
NCC(=O)Nc1ccc(-n2nc(C(F)(F)F)cc2-c2ccc3c(ccc4ccccc43)c2)cc1	23.5 µM (active)
Cc1c(Cn2c(C)nc3c(C(=O)O)cc(N4CCOCC4)cc32)cccc1C(F)(F)F	inactive
CC1COC2(CCN(c3nc(=O)c4cc(C(F)(F)F)cc([N+](=O)[O-])c4s3)CC2)O1 (stereo not drawn)	inactive
Cc1cn2cc(C(=O)N(C)CCO)cc(N[C@@H]3CCOc4cccc(C)c43)c2n1	inactive
NC(=O)c1cccc2cn(-c3ccc([C@@H]4CCCNC4)cc3)nc12	inactive
O=c1c2ccccc2nc2n1CCc1c-2[nH]c2ccccc12	inactive
CC(C)(O)CCc1ccc(OCc2cc(-c3cccc(OC(F)F)c3)c3ncccc3c2)cc1	inactive

experiment: Quantitative High-Throughput drug screen in 47 multiple myeloma cell lines against the NCATS MIPE library collection: KMS28PE_JCRB cell viability assay (AID 1918983); conditions: KMS28PE multiple myeloma viability, CellTiter-Glo ATP, 48 h; series mostly up to 45.8 µM
Outline: as §1

Compound	Potency
CC(O)C1C(=O)N2C(C(=O)O)=C(SC3CNC(C(=O)N(C)C)C3)C(C)C12 (stereo not drawn)	inactive
CNc1nccc(-c2cccnc2Oc2cc(C(=O)Nc3cccc(C(F)(F)F)c3)ccc2C)n1	20.9 µM (active)
CCCCN1CCC(CNC(=O)c2c3n(c4ccccc24)CCCO3)CC1	23.5 µM (active)
COC(=O)C[C@](O)(CCCC(C)(C)O)C(=O)O[C@@H]1C(OC)=C[C@]23CCCN2CCc2cc4c(cc2[C@H]13)OCO4	inactive
CCNC(=O)Nc1ccc2ncc(Nc3ccc(C)cc3)nc2n1	inactive
CCCCCCCCCC(=O)N[C@@H](Cc1c[nH]c2ccccc12)C(=O)N[C@H](CC(N)=O)C(=O)N[C@@H](CC(=O)O)C(=O)N[C@@H]1C(=O)NCC(=O)N[C@@H](CCCN)C(=O)N[C@@H](CC(=O)O)C(=O)N[C@H](C)C(=O)N[C@@H](CC(=O)O)C(=O)NCC(=O)N[C@H](CO)C(=O)N[C@@H]([C@@H](C)CC(=O)O)C(=O)N[C@@H](CC(=O)c2ccccc2N)C(=O)O[C@@H]1C	inactive
CS(=O)(=O)c1ccc(-c2cnc(N)c(C(=O)Nc3ccccc3)n2)cc1	inactive
COc1ccc(CC2SC(=O)NC2=O)cc1C(=O)NCc1ccc(C(F)(F)F)cc1 (stereo not drawn)	inactive
Cc1ccc(CN2CCNCC2)cc1NC(=O)CNc1ccc(F)c(F)c1	20.9 µM (active)
NC(=O)c1c(OCc2c(F)cc(Br)cc2F)nsc1NC(=O)NCCCCN1CCCC1	18.7 µM (active)
CCN(CC)CCCCNc1ncc2cc(-c3cc(OC)cc(OC)c3)c(NC(=O)NC(C)(C)C)nc2n1	6.62 µM (active)
CNC(=O)CN1CCC(Oc2cc3c(Nc4cccc(Cl)c4F)ncnc3cc2OC)CC1	0.0833 µM (active)
Nc1ccn([C@@H]2O[C@H](CO)[C@H](O)C2(F)F)c(=O)n1	0.469 µM (active)
CC(=O)OCCN1C(=O)c2c(C)nc3ccc(S(=O)(=O)N4CCOCC4)cc3c2C1=O	inactive
COc1cccc(Nc2c(C(N)=O)cnc3c(C)cc(S(=O)(=O)c4cccc(C(=O)N(C)C)c4)cc23)c1	inactive
NCC(=O)Nc1ccc(-n2nc(C(F)(F)F)cc2-c2ccc3c(ccc4ccccc43)c2)cc1	29.6 µM (active)
Cc1c(Cn2c(C)nc3c(C(=O)O)cc(N4CCOCC4)cc32)cccc1C(F)(F)F	inactive
Clc1cccc(-n2nnnc2NCc2ccccc2Oc2ccccn2)c1Cl	inactive
Cc1c(NC(=O)OC[C@@H]2COCCN2)cn2ncnc(Nc3ccc4c(cnn4Cc4cccc(F)c4)c3)c12	16.6 µM (active)
CC1COC2(CCN(c3nc(=O)c4cc(C(F)(F)F)cc([N+](=O)[O-])c4s3)CC2)O1 (stereo not drawn)	inactive
Cc1cn2cc(C(=O)N(C)CCO)cc(N[C@@H]3CCOc4cccc(C)c43)c2n1	inactive
COc1c(N2C[C@@H]3CCCN[C@H]3C2)c(F)cc2c(=O)c(C(=O)O)cn(C3CC3)c12	inactive
O=c1c2ccccc2nc2n1CCc1c-2[nH]c2ccccc12	inactive
CC=CC1=C(C(=O)O)N2C(=O)[C@H](NC(=O)[C@H](N)c3ccc(O)cc3)[C@@H]2SC1	inactive
CC(C)(O)CCc1ccc(OCc2cc(-c3cccc(OC(F)F)c3)c3ncccc3c2)cc1	inactive
